Inconclusive results are not listed. Active and inactive are the calls of the source. Calls follow the shape of the full dose curve.

Sequence of Atrial natriuretic peptide receptor 2 (Homo sapiens) (P20594 whole entry, looked up): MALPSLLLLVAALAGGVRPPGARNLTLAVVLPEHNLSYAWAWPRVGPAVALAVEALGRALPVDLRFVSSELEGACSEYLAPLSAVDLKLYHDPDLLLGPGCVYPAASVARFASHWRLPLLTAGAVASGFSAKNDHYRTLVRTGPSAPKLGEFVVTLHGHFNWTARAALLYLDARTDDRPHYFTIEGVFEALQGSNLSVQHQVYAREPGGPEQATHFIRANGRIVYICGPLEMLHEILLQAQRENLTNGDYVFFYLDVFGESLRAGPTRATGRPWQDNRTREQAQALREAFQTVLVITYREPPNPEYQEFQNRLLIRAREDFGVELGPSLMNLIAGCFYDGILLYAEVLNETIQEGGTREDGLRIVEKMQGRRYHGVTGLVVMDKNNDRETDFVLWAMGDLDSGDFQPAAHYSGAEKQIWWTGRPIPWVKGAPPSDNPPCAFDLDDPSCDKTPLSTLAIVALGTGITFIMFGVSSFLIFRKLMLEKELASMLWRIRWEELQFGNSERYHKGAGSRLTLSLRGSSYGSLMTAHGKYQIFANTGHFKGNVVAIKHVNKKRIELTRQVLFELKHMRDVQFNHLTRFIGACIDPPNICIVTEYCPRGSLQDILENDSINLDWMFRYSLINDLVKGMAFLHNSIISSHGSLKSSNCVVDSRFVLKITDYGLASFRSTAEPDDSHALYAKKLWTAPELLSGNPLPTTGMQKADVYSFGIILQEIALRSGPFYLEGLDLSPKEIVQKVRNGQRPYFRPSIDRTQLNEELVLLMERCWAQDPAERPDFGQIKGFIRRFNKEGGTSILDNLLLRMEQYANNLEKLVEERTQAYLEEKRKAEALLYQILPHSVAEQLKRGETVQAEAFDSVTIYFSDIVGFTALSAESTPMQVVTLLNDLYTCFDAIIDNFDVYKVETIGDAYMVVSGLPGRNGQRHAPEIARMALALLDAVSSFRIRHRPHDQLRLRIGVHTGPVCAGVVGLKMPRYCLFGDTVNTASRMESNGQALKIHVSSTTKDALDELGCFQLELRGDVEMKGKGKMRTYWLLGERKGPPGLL

For this assay, the target named is Atrial natriuretic peptide receptor 2 (Homo sapiens) (UniProt P20594). The assay is described as follows: Natriuretic polypeptide receptor (hNpr2) antagonism - Pilot subtype selectivity assay (AID 1347050). Conditions: NPR2-expressing cells, cGMP antagonist-mode read-out; series mostly up to 38.3 µM. The method, boiled down:
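Pilot selectivity screen against hNpr2: HEK293 cGMP-sensor cells are treated with LOPAC1280 compounds, then with hNppC peptide at 1 nM final. The cGMP-driven luminescence change over 20 min at room temperature is the read-out.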
On to `O=C1NCC2(CCN(CCc3ccccc3)CC2)O1`, for which the outcome was inactive.

As for `COC(=O)[C@@H]1[C@H]2C[C@H]3c4[nH]c5ccccc5c4CCN3C[C@@H]2CC[C@@H]1O`, the outcome was inactive.

Consider `C[N+](C)(C)CCCCCC[N+](C)(C)C`, for which the result was inactive.

In the case of `CC(=O)O[C@]1(C(C)=O)CC[C@H]2[C@@H]3C=C(Cl)C4=CC(=O)[C@@H]5C[C@@H]5[C@]4(C)[C@H]3CC[C@@]21C`, the result was inactive.

As for `O=C1NC(=O)C(c2ccccc2)(c2ccccc2)N1`, the result was inactive.

Consider `Cc1cccc(C)c1OCC(C)N` (configuration not stated), for which the result was inactive.

With `CCN(CC)CCNC(=O)c1ccc(N)cc1`, the result was inactive.

With `NCCS`, the outcome was inactive.

`COc1ccccc1N1CCN(CCCNc2cc(=O)n(C)c(=O)n2C)CC1`: the result was inactive.

Consider `CN(C)CCC(c1ccccc1)c1ccccn1` (configuration not stated), for which the result was inactive.

As for `CC/C(=C(\c1ccccc1)c1ccc(OCCN(C)C)cc1)c1ccccc1`, the outcome was inactive.

For the molecule `CC(=O)CCCCn1c(=O)c2c(ncn2C)n(C)c1=O`, the outcome was inactive.

Consider `CCCCC1C(=O)N(c2ccccc2)N(c2ccccc2)C1=O`, for which the result was inactive.

Regarding `O=C(NCCN1CCOCC1)c1ccc(Cl)cc1`, the outcome was inactive.

Consider `CCCCCN(C)CCC(O)(P(=O)(O)O)P(=O)(O)O`, for which the result was inactive.

In the case of `CC(C)(C)c1ccc(C(O)CCCN2CCC(C(O)(c3ccccc3)c3ccccc3)CC2)cc1` (configuration not stated), the outcome was inactive.

For the molecule `CCN1CCC[C@H]1CNC(=O)c1cc(S(N)(=O)=O)ccc1OC`, the outcome was inactive.

Consider `NC(N)=Nc1nc(CSCC/C(N)=N/S(N)(=O)=O)cs1`, for which the result was inactive.

With `CC(C)NCC(O)COc1cccc2[nH]ccc12` (configuration not stated), the result was inactive.

Turning to `Clc1ccc(C(c2ccc(Cl)cc2)n2cc[n+](CC(OCc3ccc(Cl)cc3Cl)c3ccc(Cl)cc3Cl)c2)cc1` (configuration not stated), the result was inactive.

Take `CC1=C(/C=C/C(C)=C/C=C/C(C)=C/C(=O)Nc2ccc(O)cc2)C(C)(C)CCC1`: the result was inactive.

`CC(=O)N[C@@H](CS)C(=O)O`: the result was inactive.

For the molecule `CC(=O)c1ccc(S(=O)(=O)NC(=O)NC2CCCCC2)cc1`, the result was inactive.

In the case of `CCN(CC)C(=O)c1ccc(O)c(OC)c1`, the outcome was inactive.

`O=C(O)CCc1nc(-c2ccccc2)c(-c2ccccc2)o1`: the outcome was inactive.

With `CCCNC(=O)NS(=O)(=O)c1ccc(Cl)cc1`, the outcome was inactive.

`CCN(CC)CCOC(=O)c1ccc(N)cc1`: the result was inactive.

Source of the values: PubChem BioAssay (NCATS).
